# Peg3 prom inh: reduces Peg3 promoter-driven luciferase expression in HeLa. HeLa PEG-Prom luciferase reporter, luminescence, overnight. inhibition, % at 20 µM. 1.7% of 360,000 active;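 active = inhibition of at least 50% at 20 µM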
# TROY NFkB inh: inhibitors of TROY-dependent NF-kB signaling; Q293 LMP1-TROYcd NF-kB luciferase reporter, 4 h; inhibition, % at 10 µM; 0.98% of 360,000 active; AID 1347056;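 active = compounds whose plate-normalised and pattern-corrected inhibition of the luciferase reporter signal at the single screening dose is 50% or more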
# CF NFkB block: cystic fibrosis NF-kB activation inhibition. KKLEB NF-kB-GFP reporter, PAF-induced, GFP fluorescence overnight. inhibition, % at 5 µM. 0.86% of 360,000 active. AID 588850;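 active = at least 50% inhibition at 5 µM, scaled per plate between neutral and stimulator controls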;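 also: PAF is a Pseudomonas aeruginosa culture filtrate used as stimulus; plate controls were PAF-stimulated DMSO wells for no effect and unstimulated DMSO wells for full effect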
# HIF-2a inh: blocks HIF-2a reporter activity; 786-0 RCC cells HIF-2a reporter, luciferase luminescence, overnight; inhibition, % at 18.8 µM; 0.72% of 360,000 active; AID 624352;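 active = inhibition of the luminescence signal of 40% or more relative to plate controls, in a single-dose primary screen at 18.75 µM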
# TWEAK Fn14 block: blocks TWEAK-Fn14 interaction in a reporter cell assay. TWEAK-stimulated Fn14 reporter cells, luciferase luminescence, 8 h. inhibition, % at 10 µM. 2% of 360,000 active. AID 1159606; in the data active = inhibition above about 50%
# KKLEB cytotox: counter-screen for CF NF-kB inhibitors: cytotoxicity | KKLEB CF airway cells viability, ATPlite luminescence, overnight; active compounds read low; cells stimulated with P. aeruginosa culture filtrate | activity change (cytotoxicity), % at 5 µM | 0.36% of 360,000 active | AID 602141;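 active = corrected activity change at or below -50% at 5 µM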
# Active calls of the source: *; x = not tested or not shown. In the library only some 4% were active in any assay of this set; here they are far more common.
SMILES,Peg3 prom inh,TROY NFkB inh,CF NFkB block,HIF-2a inh,TWEAK Fn14 block,KKLEB cytotox
COC(=O)C1=C(c2ccc(Cl)c(C(F)(F)F)c2)C[C@@H]2CC[C@H]1N2C,-19.5,-9.9,7.5,1.2,1.8,6.4
CCOc1cc2c(cc1OCC)-n1cccc1C(c1c(O)cccc1OC)NC2 (stereo unspecified),27.8,-7.0,23.8,11.8,6.5,-15.7
O=[N+]([O-])c1ccc(O)c([N+](=O)[O-])c1,-1.9,-0.9,22.8,-7.7,18.2,-13.3
CC1CCN(C(CC(=O)c2ccccc2)C(=O)c2ccccc2)CC1 (stereo unspecified),104.7*,-46.0,39.9,-143.1,6.9,-14.2
C=C1[C@@H](C)[C@H]2[C@H](Cc3ccccc3)NC(=O)[C@]23OC(=O)/C=C/[C@H](O)CCC[C@@H](C)C/C=C/[C@H]3[C@@H]1O,64.5*,-33.4,81.1*,-14.9,-13.6,-36.9
CC(Cc1ccccc1)/[N+]([O-])=C\c1ccc(C(F)(F)F)cc1 (stereo unspecified),-184.5,-99.9,18.6,-228.1,-16.4,-15.5
CC(C)OCCCNC(=O)c1c(N)n(Cc2cccs2)c2nc3ccccc3nc12,34.5,33.6,9.2,18.5,30.0,-2.2
CC[n+]1c(SC)ccc2cc(OC)ccc21,-7.1,-8.9,7.9,15.3,-13.3,4.8
O=[N+]([O-])c1ccc(Cl)c([N+](=O)[O-])c1,58.2*,4.8,58.3*,7.3,22.8,-16.6
Oc1c(Cl)cccc1Cc1cc(Cl)cc(Cl)c1O,48.8,66.0*,61.0*,-3.3,65.5*,-19.0
CCCCn1c(=O)c(C(=O)NCc2ccncc2)c(O)c2ccccc21,9.0,22.6,-0.5,24.5,56.2*,-5.4
O=C1NC(=O)C(=Cc2coc3ccc(O)cc3c2=O)C(=O)N1,-2.0,21.9,3.5,6.3,8.0,9.1
Oc1c(Br)c(Br)c(Br)c(Br)c1Br,48.2,71.2*,48.1,-38.2,1.6,-7.4
CCn1nc(-c2ccccc2)nc2c(=O)n(C)c(=O)nc1-2,8.4,-0.7,2.6,17.1,17.9,-15.7
CN(Cc1cccc(-c2ccncc2)c1)C(=O)Oc1ccccc1Cc1ccccc1,x,66.0*,x,2.1,93.3*,x
COc1ccc(C(=O)Oc2cccc3cccnc23)cc1S(=O)(=O)N1CCOCC1,8.3,12.6,28.6,19.8,11.1,-5.9
CCCCCCOc1ccc(CN2CCN(CCO)CC2)cc1,-133.7,56.3*,-4.0,-100.2,43.3,-12.7
O=C1NC(=O)N(CCc2ccc(F)cc2)C(=O)/C1=C\C=C\c1ccccc1,33.7,32.3,89.3*,10.7,97.8*,-48.4
c1ccc(Nc2ccc(Nc3ccccc3)cc2)cc1,-156.0,-35.0,1.7,-227.7,-9.9,1.9
Nc1c(C(=O)OCC2CCCO2)c2nc3ccccc3nc2n1Cc1cccs1 (stereo unspecified),7.1,68.2*,-8.3,-5.5,48.9,-11.2
C[C@]12CCC3C(CC[C@H]4C[C@@H](O)CC[C@]34C)C1CC[C@@H]2OC(=O)[C@H](N)CCCCN (stereo partly specified),87.4*,9.4,16.8,16.9,-21.7,-11.2
CC1Oc2cc3c(-c4c(O)cc(O)c5c(O)c6c(cc45)OC(C)C(C)C6=O)c(O)cc(O)c3c(O)c2C(=O)C1C (stereo unspecified),70.1*,12.5,67.3*,-7.8,68.3*,-55.9*
CC(=O)OC(C)(C)/C=C/C(=O)[C@](C)(O)C1[C@H](O)C[C@@]2(C)C3CC=C4C(C[C@H](O)C(=O)C4(C)C)[C@]3(C)C(=O)C[C@]12C (stereo partly specified),104.3*,48.6,83.6*,72.4*,42.4,-89.2*
COC(=O)C1=C(c2cc3ccccc3s2)C[C@@H]2CC[C@H]1N2C(=O)N1CCCCC1,14.5,28.6,16.8,12.3,15.3,-12.1
CC1CCCC(NC(=O)CNC(=S)N2CC3CC(C2)c2cccc(=O)n2C3)C1C (stereo unspecified),-16.0,-0.9,-13.3,2.3,10.2,4.4
SMILES,Peg3 prom inh,TROY NFkB inh,CF NFkB block,HIF-2a inh,TWEAK Fn14 block,KKLEB cytotox
COC(=O)C1=C(c2c(C)noc2C)C[C@@H]2CC[C@H]1N2C(=O)N1CCCC1,-95.0,8.5,-29.7,13.6,9.1,-7.9
C=C1C(=O)O[C@H]2[C@H]1[C@H](OC(=O)CC(=O)O[C@@H]1C[C@@H](C)[C@@H]3C=CC(=O)[C@@]3(C)[C@H]3OC(=O)C(=C)[C@H]13)C[C@@H](C)[C@H]1C=CC(=O)[C@]12C,22.4,-15.3,46.6,-3.0,17.5,-8.0
COc1ccc(S(=O)(=O)NC(CC(=O)N2CCC3(CC2)OCCO3)c2ccco2)cc1 (stereo unspecified),-2.0,15.1,-6.6,7.0,90.4*,6.1
CCCCn1c(O)c(C(=O)/C=C/c2ccc3c(c2)OCO3)c(=O)[nH]c1=O,-0.5,-4.2,-20.0,19.4,-0.9,-11.9
N#CC(C#N)=C(C#N)c1ccc(Nc2ccccc2)cc1,31.9,-30.0,52.7*,10.7,33.2,-14.2
CC(C)(O)/C=C/C(=O)C(C)(O)C1C(O)CC2(C)C3CC=C4C(C=C(O)C(=O)C4(C)C)C3(C)C(=O)CC12C (stereo unspecified),99.2*,70.1*,85.6*,91.2*,89.9*,-62.0*
Cc1nc2c(=O)n(C)c(=O)nc-2n(C)n1,104.7*,86.3*,76.6*,81.5*,102.3*,-73.9*
COc1ccc(C(CC(=O)N2CCC3(CC2)OCCO3)NS(=O)(=O)c2ccc(OC)cc2)cc1 (stereo unspecified),-2.2,8.7,-1.6,12.4,4.5,1.6
COCc1cc(OC(=O)N(C)C)nc2c1c(C)nn2C,4.7,56.8*,-4.5,7.6,-10.2,-0.8
COCCNC(=O)c1c(NC(=O)c2ccc(Br)o2)n(Cc2ccccc2)c2nc3ccccc3nc12,23.3,68.1*,-13.0,2.1,58.0*,-7.5
CCOC(=O)[C@]12Cc3ccccc3[C@H]1N(Cc1ccccc1)C(=O)c1cc(F)c(F)cc12,x,5.2,x,19.9,11.4,x
Oc1c(Br)cc(Br)cc1Br,1.7,14.4,-8.4,1.4,6.2,2.9
O=C(Nc1ccncc1)c1cccn(Cc2ccccc2)c1=O,-3.4,-5.2,7.7,5.1,50.0*,-3.1
Cc1ccc(C(=O)C2CN(C)CC2C(=O)c2ccc(C)cc2)cc1 (stereo unspecified),-113.8,41.9,-9.2,-82.8,-2.6,-3.5

# Screening results (PubChem BioAssay)
